# Results reported in ChEMBL document CHEMBL4513216, “Probing the Open Global Health Chemical Diversity Library for Multistage-Active Starting Points for Next-Generation Antimalarials” (ACS Infect Dis, 2020).
# Screen size: about 68,000 compounds; about 2,700 (4%) showed an effect of 50% or more. The full list was thinned out, with strong results kept by preference.
# System: Plasmodium berghei
# Test: Screen against P. berghei liver stage (PbLuc), transformed with Luciferase, at 2uM
# Format: functional, HepG2
# Conditions: tested at 2 uM
row,SMILES,INHIBITION
1,COc1ccc(OCc2nc(C(=O)N3CCCNC(=O)C3)co2)cc1,22.84%
2,O=C(CCN1CCOCC1)N1CCC(Cc2ccc(CO)cc2)C1 (stereo not drawn),-11.66%
3,CCCC(=O)N(Cc1ccncc1)C(C)CC (stereo not drawn),52.98%
4,N[C@H]1CN(C(=O)Cc2cc(F)cc(Cl)c2)C[C@@H]1C1CC1,55.39%
5,c1ccc2cc(OCCN3CCn4c(nnc4C4CC4)C3)ccc2c1,18.31%
6,O=C(CN1CCCC(c2ncc[nH]2)C1)NCC(F)(F)F (stereo not drawn),51.23%
7,COc1cccc(OCC2CCCN(C(C)=O)C2)c1 (stereo not drawn),12.91%
8,C=C(C)COc1ccccc1C(=O)N(C)C(C)c1c(C)n[nH]c1C (stereo not drawn),29.81%
9,Cc1cccc(CN2C[C@@H]3CC[C@H]2CN(Cc2[nH]cnc2C)C3)n1,25.68%
10,c1ccc2c(c1)C(NC1CCCC1)CC21CCNCC1 (stereo not drawn),53.81%
11,CCCS(=O)(=O)N1CCC2(CCC(=O)N(CCc3ccccc3)C2)CC1,15.56%
12,CCOc1cccc(NC(=O)c2cnc(C)cn2)n1,29.97%
13,COc1ccccc1-c1cc(NC(=O)CCS(=O)(=O)C2CCCC2)[nH]n1,-43.66%
14,O=C1CSC(c2ccc(Cl)cc2Cl)c2c(n(C3CCOCC3)[nH]c2=O)N1 (stereo not drawn),5.47%
15,CC(C)n1ccnc1CN1CCOC(CCc2ccccc2)C1 (stereo not drawn),50.32%
16,CC(O)CN1CCN(Cc2coc(-c3ccccc3Cl)n2)CC1 (stereo not drawn),-7.16%
17,CN(CC(N)=O)Cc1ccc(F)cc1Cl,-6.61%
18,N#Cc1ccc(CN2CCNC(=O)C2c2cccs2)cc1 (stereo not drawn),-15.67%
19,O=C(c1ccc[nH]1)N1CCc2c(COCc3ccncc3)cncc2C1,-18.76%
20,Cc1cc(N2CCCC2(C)c2nc(C)cc(C(=O)N(C)C)n2)ncn1 (stereo not drawn),-27.61%
21,CCn1ncc(CN2CCCC(n3c(=O)oc4ccccc43)C2)c1C (stereo not drawn),-3.96%
22,c1ccc(-c2ncc(CN3CCCCC3CCn3cccn3)cn2)nc1 (stereo not drawn),11.38%

row,SMILES,INHIBITION
1,COc1ccccc1CN1C[C@@H](F)[C@@H](OCc2nc3ccccc3[nH]2)C1,-6.21%
2,Cn1cc(CN(C(=O)c2ccc3ncsc3c2)C2CC2)cn1,57.34%
3,Cc1ccc(NC(=O)N2CC(C(=O)NC(C)C)C3(CCOCC3)C2)cc1 (stereo not drawn),33.65%
4,COc1cc(N2C[C@H]3CC[C@@H](C2)N(CC2CCC2)C3=O)ncn1,8.26%
5,CN(c1ccccc1)S(=O)(=O)c1cc2c(c(C(=O)O)c1)OCCO2,53.19%
6,CC(C)Cc1noc(CNc2cccc(-c3nnnn3C)c2)n1,-45.29%
7,Cn1nnnc1SC1CCN(c2ccccc2Cl)C1=O (stereo not drawn),4.99%
8,CC(C)c1nn(C)c(N(C)C)c1CNCc1ccc2c(c1)OCO2,-41.21%
9,COc1c(CNCc2ccc(C(=O)N(C)C(C)C)cc2)c(C)nn1C,4.55%
10,O=C(c1ccsc1)N1CCN2C[C@H](OCc3cccnc3)C[C@H]2C1,16.22%
11,Cc1ccc2c(c1)Oc1ncccc1C(=O)N2,9.43%
12,O=C(c1ccccn1)N1C[C@H]2CC[C@@H](C1)N(C(=O)CCN1CCCC1)C2,-49.63%
13,Cc1nc([C@H]2C[C@@H]3CCN(Cc4scnc4C)C[C@H]3O2)no1,40.64%
14,Cc1nc(C)c(C(=O)N2CCCC(c3cnccn3)C2)s1 (stereo not drawn),38.65%
15,COC(C)C(=O)NS(=O)(=O)c1ccc(F)c(C(F)(F)F)c1 (stereo not drawn),35.7%
16,CC(Cn1ccnc1)NCc1csc2c1CCCC2 (stereo not drawn),66.4%
17,CCCC(=O)N1CCC(O)(Cn2c(CC)nc3ccccc3c2=O)CC1,-64.2%
18,OCCOc1ccc(NCc2cc(F)cc3cccnc23)cn1,45.56%
19,COc1ccc(-c2noc(C3CC(C(C)C)=NO3)n2)cc1 (stereo not drawn),7.37%
20,CNC(=O)N1CCC2(COCc3c(C)nc(NCc4ccco4)nc32)C1 (stereo not drawn),16.91%
21,O=C(Nc1cnccn1)[C@@H]1C[C@H]2OCC[C@H]2N(Cc2ccsc2)C1,59.52%
22,O=C(Cn1nc(-c2ccc(F)cc2)oc1=O)NCCc1ccccc1,20.57%

row,SMILES,INHIBITION
1,CN(C)C(=O)[C@H]1C[C@H]2OCC[C@H]2N(Cc2ccc(F)cc2)C1,35.38%
2,Cc1cc(-c2nn(C)c(Cl)c2CN2CC[C@H](CO)[C@@H](O)C2)no1,-5.87%
3,COc1ccc(C)cc1CN1CCOC(Cn2nc(C)nc2C)C1 (stereo not drawn),60.09%
4,CS(=O)(=O)N1CCC2(CC1)CC(NCc1ccco1)c1ccccc12 (stereo not drawn),-9.53%
5,CCn1c(N)nc2cc(C(=O)N(C)Cc3cc(C(C)(C)C)n[nH]3)cnc21,58.17%
6,O=C(Cc1ccc(S(=O)(=O)C(F)F)cc1)N1CCC1,17.61%
7,COc1ccc(C2CC(=O)NCc3nc4ccccn4c32)cn1 (stereo not drawn),54.3%
8,Cc1oc(CN(C)C(=O)c2ccc(C(F)(F)F)cc2)cc1C(=O)O,40.4%
9,Cc1noc(C)c1CNC(=O)C(C)Oc1ccccc1F (stereo not drawn),-23.17%
10,CCNc1ncc(C(=O)NCCc2csc(CSC)n2)cn1,-45.11%
11,NC(=O)c1nc2c(s1)CCN(Cc1ccccc1)CC2,-14.74%
12,CCn1c(CN2CCN(CC(N)=O)CC2)nc2c(F)cccc21,27.55%
13,CN(C)c1cc(CNc2cncc(-n3cccn3)n2)ccn1,-15.92%
14,COc1ccc(C)cc1CC(=O)Nc1cc(C)n[nH]1,-19.45%
15,CC(C)OCCCNC(=O)CS(=O)(=O)Cc1ccc(C(C)(C)C)cc1,33.22%
16,CCc1c(C)nc(N)nc1NCCSCc1[nH]cnc1C,29.98%
17,CO[C@@H]1CCN(S(=O)(=O)c2cccs2)[C@H]1Cc1cccnc1,30.39%
18,CC(C)(CNc1ccc2ccc(F)cc2n1)NS(C)(=O)=O,5.92%
19,CCCC(NC(=O)c1cc(C)ccc1O)c1nnn[nH]1 (stereo not drawn),-7.9%
20,CCC(=O)NCc1cc(C2CC2)n(C2CCCC2)n1,50.7%
21,Cc1noc(C)c1-c1cc(CC2CCN(C(=O)c3cc[nH]n3)C2)ncn1 (stereo not drawn),-15.34%
22,O=C1O[C@@H]2CN(c3cnccn3)C[C@@H]2N1CCCc1ccc(F)cc1,51.96%

row,SMILES,INHIBITION
1,CN(C)C(=O)COC1COC2(CCN(c3cnccn3)CC2)C1 (stereo not drawn),-16.53%
2,COc1ccc2cc(-c3n[nH]cc3CN3CCSCC3)ccc2c1,30.34%
3,Cc1cccc(CN2CCC(C3Nc4ccccc4S(=O)(=O)N3)CC2)n1 (stereo not drawn),7.38%
4,COCC(=O)N1CCCC1c1cccc(Nc2ncc(C)s2)n1 (stereo not drawn),44.48%
5,Cc1nc(C(=O)NCCS(=O)(=O)N2CCCC2)cs1,3.29%
6,Cc1cc(CN2CCN(CC(O)c3ccc(C)c(C)c3)CC2)no1 (stereo not drawn),-29.69%
7,COc1cccc(CC(=O)N2CCCC2c2nc(C)c(C)c(O)n2)c1 (stereo not drawn),55.74%
8,CC1(C(=O)NCc2ccsc2)CCOCC1,5.75%
9,CCc1nnc(CN(CC)C(=O)C2CC(=O)N(C(C)(C)C)C2)o1 (stereo not drawn),50.86%
10,Cc1nccc(C2CCCCN2Cc2cccc(F)c2)n1 (stereo not drawn),94.5%
11,Cc1nnc(CNC(C)c2cc(C)c(F)c(C)c2)s1 (stereo not drawn),31.51%
12,Cc1noc(C)c1CN1CC2(CCN(C(=O)c3c[nH]cn3)C2)CC1=O (stereo not drawn),47.35%
13,CCN(CCn1cccn1)Cc1nc(-c2ccoc2)oc1C,-16.71%
14,Cc1nonc1CN(C)Cc1nc(-c2cccc(F)c2F)oc1C,-25.82%
15,CN(CCc1cn[nH]c1)C(=O)C(c1ccc(F)cc1)N(C)C (stereo not drawn),38.67%
16,O=C(CN1CC(c2ccccc2)CC1=O)N1CCC(c2ncc[nH]2)CC1 (stereo not drawn),-63.6%
17,CCC(CO)NCc1ccc(-c2ccc(Cl)cc2)o1 (stereo not drawn),2.25%
18,CCOc1ccc(Br)cc1-c1cc(N)[nH]n1,9.66%
19,COc1cccc(NC(=O)C(C)Cn2cc(Cl)cn2)c1 (stereo not drawn),36.45%
20,CCOCc1cncc2c1CCN(S(=O)(=O)c1ccc(C)cc1)C2,70.13%
21,O=c1c(NCc2ccco2)c(NCC(O)CN2CCOCC2)c1=O (stereo not drawn),53.33%
22,CC(C)NC(=O)CC1COC2(CCN(Cc3ccco3)CC2)C1 (stereo not drawn),43.58%

row,SMILES,INHIBITION
1,CC(C)CN1CCN(C(=O)c2[nH]nnc2Nc2ccccc2F)CC1,-19.92%
2,CO[C@H]1CO[C@@]2(CCCN(S(=O)(=O)c3ccccc3)C2)C1,-1.81%
3,O=C(C1CCOCC1)N1CCN(CC2CC2)c2ncccc2C1,51.27%
4,CN1C(=O)CCC12CCC(NC(=O)NCc1cccnc1)CC2 (stereo not drawn),-14.64%
5,CCOC(=O)C(C)Nc1ccc(CCN2CCOCC2)cc1 (stereo not drawn),-48.91%
6,Cc1noc(Cl)c1CCC(=O)N1CCN(CC(C)(C)O)CC1,21.89%
7,O=C(CN1CCOC(CNc2cccnn2)C1)NCc1cccs1 (stereo not drawn),-48.41%
8,CNC(=O)c1cc2c(nc1NCC1CC1)CCN(CC1CC1)CC2,11.18%
9,c1ccc(O[C@H]2COCCN(CC3CC3)C2)cc1,20.5%
10,N#Cc1c(Cl)nsc1N1CCN(CC2CC2)CC1,20.88%
11,Cc1occc1C(=O)N1CCc2ncnc(-c3cnn(C)c3)c2CC1,23.27%
12,O=C1CC(N2CCN(c3ccccc3O)CC2)C(=O)N1Cc1cccs1 (stereo not drawn),19.62%
13,CCOc1ncccc1C(=O)N1CCCC(n2nc(C)nc2C)C1 (stereo not drawn),20.44%
14,O=C(Cn1cc(C(=O)O)ccc1=O)NCc1ccc(F)c(Cl)c1,11.14%
15,COC(=O)c1cc(C(=O)N2CCCCCC2)n(-c2ccccc2)n1,63.95%
16,Cc1ccc(C(=O)N2CCC3(CC2)CCN(Cc2ccccn2)C3=O)o1,2.5%
17,CN(Cc1ccccn1)C(C(=O)O)c1ccc2c(c1)OCO2 (stereo not drawn),13.86%
18,CSc1ccccc1C(=O)N(C)Cc1nncn1C(C)C,36.79%
19,Cc1nn(C)cc1CN1CCC(c2ncc(Cl)cc2S(C)(=O)=O)CC1,20.51%
20,CCN1CCC2(COCc3c(C)nc(N(C)C)nc32)C1 (stereo not drawn),25.31%
